The subject of assay [1] is CRL-7250. Kind of assay: qHTS assay to identify novel small-molecules to repurpose for Merkel cell carcinoma treatment (AID 1296009). To be noted: MCC and control cell lines, CellTiter-Glo viability, 72 h; at 44.8 µM (top of the series) unless noted. An outline of the steps:
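Cell viability, measured as CellTiter-Glo luminescence, was normalized between DMSO and no-cell wells. The cells had been exposed to 8- or 11-point compound dilutions for 72 hr at 37 degree celsius.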
(In general: In qHTS, concentration-response curves come from the screen itself.)

For assay [2], the system named is JCK. Description: qHTS profiling for inhibitors of Plasmodium falciparum proliferation (AID 504749). Note: potency is the fitted concentration of half-maximal effect. The note with it: P. falciparum in erythrocytes, SYBR Green DNA, 72 h; series mostly up to 28.7 µM. An outline of the steps: (§1)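 SYBR Green fluorescence of parasite DNA, read after lysis and overnight dark incubation, measured growth over 72 h in erythrocyte culture at 0.3% parasitemia and 2.5% hematocrit. Data normalised to DMSO and 0.29 uM artemisinin, with plate-drift correction.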

Assay [3] relates to N140. Described as above. To be noted: P. falciparum in erythrocytes, SYBR Green DNA, 72 h; series mostly up to 28.7 µM. The method in brief:
as §1

Assay [4] concerns P94_40. The assay is described as above. The note with it: P. falciparum in erythrocytes, SYBR Green DNA, 72 h; series mostly up to 28.7 µM. The method in brief: as §1
The subject of assay [5] is PC49. Described as above. The note with it: P. falciparum in erythrocytes, SYBR Green DNA, 72 h; series mostly up to 28.7 µM. The method in brief:
as §1

Assay [6] has as its system SC27B. The assay is described as above. The note with it: P. falciparum in erythrocytes, SYBR Green DNA, 72 h; series mostly up to 28.7 µM. An outline of the steps:
as §1

Assay [7] has as its system TAB109. The assay is described as above. To be noted: P. falciparum in erythrocytes, SYBR Green DNA, 72 h; series mostly up to 28.7 µM. An outline of the steps: as §1
Assay [8] has as its system TAB113. The assay is described as above. To be noted: P. falciparum in erythrocytes, SYBR Green DNA, 72 h; series mostly up to 28.7 µM. An outline of the steps: as §1

Records with an inconclusive call do not appear. Where a call stands in place of a potency, no number is given. Activity calls are given as the source filed them. Calls come from the whole dose curve; as a rule, active = well fitted inhibition curve with a large enough effect; inconclusive = small, poorly fitted or top-dose-only effect; inactive = flat fitted curve, though single readings scatter.
Note: nearly all actives have a fitted effect of over 60% in size.

Turning to `COc1ccccc1OC(=O)Oc1ccccc1OC`, the call in assay [1] was inactive.

For `CCNC(=O)NCc1cccc(Cl)c1`, the molecule was classed as inactive in assay [1].

For the molecule `CNC(=O)Oc1cccc2ccccc12`, the Potency result in assay [2], in assay [3], in assay [5], in assay [6], in assay [7] and in assay [8] was “inactive” throughout. For the same molecule, in assay [4], the Potency was 12.6 µM (active).

`CN(Cc1cc(Br)cc(Br)c1N)C1CCCCC1`: the call in assay [1] was inactive.

For the molecule `CC(=O)NC(Cc1ccccc1)C(=O)O` (configuration not stated), in assay [1], the outcome is “inactive [at 92 µM]”.

Regarding `NCCNC(=O)c1ccc(Cl)cn1`, in assay [1], the molecule was classed as inactive.

For the molecule `COc1ccc(-c2nc3ccc(C4=NNC(=O)CC4C)cc3[nH]2)cc1` (configuration not stated), the result in assay [1] was inactive.

Take `CN(C)C/C=C(/c1ccc(Br)cc1)c1cccnc1`: the molecule was called inactive in assay [1].

As for `CCC(C)(C)c1ccc(CC(C)CN2C[C@@H](C)O[C@@H](C)C2)cc1` (some centres not stated), in assay [1], the call was inactive.

Turning to `COc1cc(N)c(Cl)cc1C(=O)NC1CCN(Cc2ccccc2)CC1`, in assay [1], the call was inactive.

Take `CN(C)CCN(Cc1ccccc1)c1ccccn1`: the outcome in assay [1] was inactive.

For `Cn1cc(C(=O)[C@@H]2CCc3nc[nH]c3C2)c2ccccc21`, in assay [1], the molecule was classed as inactive.

As for `CCN(CCCCOC(=O)c1ccc(OC)c(OC)c1)C(C)Cc1ccc(OC)cc1` (configuration not stated), the result in assay [1] was inactive.

On to `Cc1[nH]c(C)c(Cl)c(=O)c1Cl`, for which, in assay [1], the outcome is “inactive [at 17.4 µM]”.

`CCCCN(CCCC)C(C(N)=O)c1ccc(OC)cc1` (configuration not stated): the call in assay [1] was inactive.

With `N[C@@H](CSSC[C@H](N)C(=O)O)C(=O)O`, the outcome in assay [1] was “inactive [at 0.588 µM]”.

On to `OC(CCN1CCCCC1)(c1ccccc1)c1ccccc1`, for which the molecule was classed as inactive in assay [1].

With `NS(=O)(=O)c1cc2c(cc1Cl)NCNS2(=O)=O`, the outcome in assay [1] was inactive.

With `Clc1ccc(C(Cn2ccnc2)OCc2ccc(Sc3ccccc3)cc2)c(Cl)c1` (configuration not stated), the molecule was classed as inactive in assay [1].

In the case of `O=S(=O)(c1cccc2cnccc12)N1CCCNCC1`, the outcome in assay [1] was inactive.

Consider `N[C@@H](Cc1c[nH]c2ccc(O)cc12)C(=O)O`, for which the outcome in assay [1] was inactive.
